Compound activity: PubChem BioAssay, National Center for Advancing Translational Sciences (NCATS)
Rows were chosen to be rich in hits. Some 19% of all compounds tested hit in one or more screens of this group.
HepG2 tox: counter-screen for TGF-b inhibitors: cytotoxicity in HepG2 cells; Potency, µM (highest dose often 46.1 µM), for the others: at the highest dose activity change, negative = cytotoxicity, usual class: cytotoxic; HepG2 CAGA-GFP viability, ATP luminescence, 18 h; 410,000 compounds, 0.76% hits; further: potency means the concentration at half of the fitted maximal effect
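CellTiter-Glo luminescence gave cytotoxicity after 18 hours at 37 degrees C. The cells were HepG2 CAGA-GFP in 1% FBS DMEM, stimulated with 500 pg/mL TGF-beta after compound addition. %Activity was normalised to no-cell wells (complete cell-killing) and DMSO (no toxicity), and curves were fitted and classified.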
TDP1 inh: blocks human tyrosyl-DNA phosphodiesterase 1; 350,000 compounds, 0.28% hits; AID 485290; recombinant TDP1, AlphaScreen DNA substrate cleavage; Q9NUW8; Potency, µM (top dose mostly 130 µM), without a hit: top-dose activity change, negative = inhibition, most hits filed as inhibitors; further: potency means the concentration at half of the fitted maximal effect; on the % scale 0 is the no-effect control and ±100 the full control effect; nearly all actives have a fitted effect of over 40% in size
Target sequence (Q9NUW8 whole entry, looked up): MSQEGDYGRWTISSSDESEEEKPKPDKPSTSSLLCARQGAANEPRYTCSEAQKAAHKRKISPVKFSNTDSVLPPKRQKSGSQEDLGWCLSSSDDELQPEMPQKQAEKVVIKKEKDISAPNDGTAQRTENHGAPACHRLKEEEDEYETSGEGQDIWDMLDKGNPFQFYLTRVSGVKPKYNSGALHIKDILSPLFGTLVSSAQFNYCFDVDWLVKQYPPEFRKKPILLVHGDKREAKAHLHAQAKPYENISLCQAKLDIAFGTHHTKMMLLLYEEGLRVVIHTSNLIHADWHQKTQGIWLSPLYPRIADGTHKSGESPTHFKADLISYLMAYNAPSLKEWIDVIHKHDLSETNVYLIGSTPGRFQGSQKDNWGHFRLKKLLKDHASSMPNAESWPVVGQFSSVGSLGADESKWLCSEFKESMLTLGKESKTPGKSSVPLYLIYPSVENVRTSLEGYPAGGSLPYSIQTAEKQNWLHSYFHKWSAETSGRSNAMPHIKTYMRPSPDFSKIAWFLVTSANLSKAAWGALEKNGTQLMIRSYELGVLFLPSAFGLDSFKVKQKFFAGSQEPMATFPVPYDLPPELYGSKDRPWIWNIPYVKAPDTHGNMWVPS
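Compounds were preincubated with Tdp1 (1 nM final) for 15 min at room temperature before substrate (15 nM final) started a 5 min reaction; beads (10 ug/ml final) were then added for 10 min before AlphaScreen detection.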
TDP1 cell CPT: DT40-hTDP1 cell growth loss with CPT; chicken DT40 Tdp1-/-;hTDP1 cells + 20 nM CPT, ATP luminescence, 48 h; Potency, µM (doses to about 46.2 µM), for the others: top-dose activity change, negative = growth inhibition, most hits filed as inhibitors; 420,000 compounds, 12% hits; further: potency means the concentration at half of the fitted maximal effect; on the % scale 0 is the no-effect control and ±100 the full control effect; nearly all actives have a fitted effect of over 55% in size
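Chicken DT40 Tdp1-/- cells stably complemented with human TDP1 were seeded at 400 cells/well in medium containing 20 nM camptothecin, exposed to pin-transferred compounds, and grown at 37 °C for at least 48 hr. Viability was read as ATP luminescence.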
TGFb SMAD3 inh: TGF-b pathway inhibition; 410,000 compounds, 1.2% hits; AID 588855; Potency, µM (top dose mostly 46.1 µM), inactives show top-dose activity, negative = inhibition, hits mostly inhibitors; HepG2 CAGA-GFP TGF-b/SMAD3 reporter, GFP fluorescence, 18 h; TGF-beta stimulated, 500 pg/mL final; further: potency means the concentration at half of the fitted maximal effect; on the % scale 0 is the no-effect control and ±100 the full control effect; nearly all actives have a fitted effect of over 65% in size
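First, reporter cells (HEPG2 CAGA-GFP) rested 2 h at 37 degrees C. Next, compounds were pinned in and TGF-beta added to 500 pg/mL final. After 18 h, GFP was imaged per cell and summed per well.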
TDP1 cell noCPT: qHTS for Inhibitors of human tyrosyl-DNA phosphodiesterase 1 (TDP1): qHTS in cells in absence of CPT | DT40 Tdp1-/- hTDP1 cells, no CPT, ATP luminescence, 48 h | Potency, µM (highest dose often 46.2 µM), for inactives: at the highest dose activity change, negative = growth inhibition, hits mostly inhibitors | 420,000 compounds, 15% hits; further: potency means the concentration at half of the fitted maximal effect; on the % scale 0 is the no-effect control and ±100 the full control effect; nearly all actives have a fitted effect of over 55% in size
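DT40 Tdp1-/-;hTDP1 cells, no CPT (DMSO vehicle only), 400 cells/well; compounds pin-transferred; ≥48 hr, 37 °C; CellTiter-Glo 30 min RT dark, luminescence read.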
IL-1B inflam inh: inhibitors of inflammasome signaling (IL-1 beta secretion). activity change, % at 57.5 µM. AID 743279. THP-1 LPS/ATP IL-1B secretion, AlphaLISA, 16 h; hits give low values. 360,000 compounds, 4.7% hits; in the data active means activity change below about -50%; inconclusive means mostly about -30% to -49%; further: on the % scale 0 is the no-effect control and ±100 the full control effect
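THP-1 cells pretreated 1 hr with compounds (up to 57.5 uM final), then stimulated with LPS (250 ng/mL final) plus ATP (1.25 mM final); secreted IL-1B measured by AlphaLISA after 16 hr, decreased signal indicating inhibition.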
The depositor's hits bear a star; ? = inconclusive; / = not tested or not shown; ! = repeats disagree; [ ] = another dose, or the depositor's remark. Unless noted, the call rests on the fitted dose curve; in most records, active means well fitted curve in the direction sought with a large enough effect; inconclusive means small, poorly fitted or top-dose-only effect, or another doubt; inactive means no such curve, though single readings can be large; an effect the other way counts as inactive or inconclusive.

SMILES	HepG2 tox	TDP1 inh	TDP1 cell CPT	TGFb SMAD3 inh	TDP1 cell noCPT	IL-1B inflam inh
CCOc1ccc(OCc2ccc(C(=O)N(CC)CC)cc2)cc1	-21%	-11%	?	?	15µM*	0
Cc1ccccc1-c1nc2ccccc2c(=O)o1	-28%	/	?	-7%	16µM*	56
CC(=O)OCC1OC(C#Cc2ccccc2)C=CC1O (configuration not stated)	/	5%[21 µM]	/	/	/	/
COc1cc(/C=N/NC(=O)c2cccnc2)ccc1OCC(=O)Nc1ccc(C)cc1	10%	?	19%	13%	-23%	14
Cc1ccc(NC(=O)Cn2c(=O)c3cc(Cl)ccc3n3nncc23)cc1	0%	5%	-2%	-19%	-26%	/
COc1ccc(OCCN2CCC(C(=O)NC(c3ccc(OC)cc3)c3ccccn3)CC2)cc1 (configuration not stated)	-24%	/	-14%	0%	-23%	-8
COc1cccc(-c2nc(CS(=O)(=O)CC(=O)NCc3cccc(Cl)c3)c(C)o2)c1	-15%	8%	2%	?	-17%	/
Cc1cc2c3c(c1)C1(C(=O)N3C(C)(C)CC2C)C(C#N)=C(N)Oc2n[nH]c(C)c21 (configuration not stated)	-4%	3%	?	19%	?	?
CCN(CC)S(=O)(=O)c1cc(NC(=O)C(C)N2CCN(c3ccccn3)CC2)ccc1C (configuration not stated)	-18%	3%	18µM*	-16%	15µM*	-1
O=C(/C=C\c1ccc(-c2ccccc2)o1)c1ccccc1	-28%	1%	?	-24%	?	-92*
COc1ccc(/C(=N/Nc2ncnc3ccccc23)C(=O)O)cc1	-45%	-7%	21µM*	?	?	45
CCn1c2ccccc2c2nnc(SCCN3CCOCC3)nc21	-22%	/	-20%	0%	?	12
CC(C)Cn1cc(NC(=O)NCc2ccccc2)c2ccccc2c1=O	-18%	2%	?	-4%	?	/
Cc1ccc(C(=O)Nc2cccc(C(=O)O)c2)cc1	-24%	4%	-27%	5%	-15%	11
CC(C(=O)Nc1ccc(O)cc1)c1cccc(C(=O)c2ccccc2)c1 (configuration not stated)	-2%	-4%	?	-16%	21µM*	-51*
CCn1c2ccc(C)cc2c2nnc(SCCN3CCOCC3)nc21	-3%	0%	?	0%	21µM*	-64*
Cc1cc2nc(/C=C/c3nc4cc(C)c(C)cc4[nH]3)[nH]c2cc1C	0%	-9%	1%	-10%	-21%	3
CC(=O)N1CCN(c2ccc(NC(=O)c3ccc(C(C)(C)C)cc3)cc2)CC1	-49%	-3%	?	-20%	26µM*	-95*
Cc1cc(S(=O)(=O)n2[nH]c(=O)c(CCO)c2C)c(Cl)cc1Cl	-49%	1%	16µM*	-3%	?	-9
COc1ccccc1C(=O)CC(=O)C(=O)Nc1cccc([N+](=O)[O-])c1C	-36%	/	16µM*	1%	12µM*	-28
Cc1ccc(S(=O)(=O)N2CCCC2)cc1[N+](=O)[O-]	2%	3%	1%	0%	-7%	5
